mHTT-CaM PPI inh = mutant huntingtin-calmodulin interaction inhibitors – biochemical, AlphaScreen, primary screen; P42858; AlphaScreen His-mHTT/GST-CaM binding, luminescence; inhibition, % at 15 µM; hit rate 3.6% among 190,000;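 also: 0% = both proteins with DMSO and 100% = one protein alone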
Pf apPOL inh = Pf-apPOL inhibitors, biochemical, fluorescence | Plasmodium falciparum apicoplast DNA polymerase (apPOL) | Recombinant Pf-apPOL, molecular beacon fluorescence, 1.5 h | inhibition, % at 10 µM | hit rate 0.25% among 210,000
* hit, by the source's call; . = not tested or not shown; + = active, no number. Shown are actives, neighbours in structure and some others; about 3.6% of the full set was active somewhere. Rule as the data show it: active = inhibition above about 50%; inactive = the rest.

SMILES	mHTT-CaM PPI inh	Pf apPOL inh
CC1(C)CC(=O)C2=C(C1)NC1=C(C(=O)c3ccccc31)C2c1ccc(F)cc1 (stereo unspecified)	62.0*	-6.3
Cc1ccc(F)cc1S(=O)(=O)N1CCC(Oc2ccc(-n3cnnn3)cc2)CC1	-5.5	-10.4
Cc1ccc(CNC(=O)N2CCc3nc4cc(-c5ccccc5Cl)[nH]n4c(=O)c3C2)cc1	52.9*	3.5
COC(=O)c1ccc(OCC2c3cc(OC)c(OC)cc3CCN2C(=O)c2cc(OC)cc(OC)c2)cc1 (stereo unspecified)	-2.6	-2.3
Cc1nn(C)cc1CN(C)C(=O)Cn1nc([N+](=O)[O-])c(Cl)c1C	1.0	-3.2
COc1ccc(CNC(=O)c2c(C)noc2-c2ccccc2Cl)cc1	-2.5	-0.7
O=c1c2c(nc(SCc3cccc(F)c3)n1-c1ccccc1)CCS2	15.0	-4.2
O=C1CCC[C@@H]2C[C@@]3(C[C@@H]4CCN1[C@H]24)Nc1cc([N+](=O)[O-])ccc1NC3=NC1CCCCC1	51.3*	-2.9
Cc1cccc(CNC(=O)C2CCN(c3cncnc3N3CCCC3)CC2)c1	21.9	8.3
Oc1ccc(Cl)cc1Sc1cc(Cl)ccc1O	97.8*	.
CCc1nn(-c2ccc(C)cc2)c(CC)c1C(=O)N1CCN(CC)CC1	15.8	-2.4
Cc1cc(C)c(-c2[nH]ncc2-c2nc3ccccc3s2)c(O)c1	85.5*	-10.0
COc1cc(/C=C2\C(=O)ON=C2C)cc(Cl)c1OCc1ccccc1F	60.0*	-4.7
CCN(CC)CCNC(=O)CN1N=C(c2ccc(Cl)cc2)CCC1=O	0.0	-91.9
CC(=O)Nc1ccc(S(=O)(=O)NCCCNc2ccc([N+](=O)[O-])cc2Cl)cc1	11.2	-6.5
CC1=NN(c2ccccc2)C(=O)/C1=C/N1CCCCC1	2.0	-1.5
O=C(c1noc2c1CCCCC2)N(CCCN1CCOCC1)Cc1ccco1	8.5	-1.2
CCOc1ccc(S(=O)(=O)N2CCC3(CC2)OCCO3)c2cccnc12	4.0	-3.5
Cc1ccc2c(c1)N(C(=O)Nc1ccccc1C(F)(F)F)CCO2	-0.9	-9.3
Cc1cc(/C=C2\NC(=O)NC2=O)c(C)n1-c1cccc(I)c1	91.0*	1.0
O=C(/C=C/c1ccc(-c2ccc(F)cc2)o1)c1cccs1	91.3*	-1.4
CC(C)N1CCC(CC(=O)N2CCCC3(C2)Nc2ccccc2NC3=NC(C)(C)C)CC1 (stereo unspecified)	46.1	-5.0
COc1ccc(Cl)cc1NC(=O)C(=O)NCc1cccnc1	3.0	-8.2
Cc1sc2c(=O)n(C(C)C)cnc2c1C(=O)Nc1ccc(Cl)cc1	-5.1	-4.0
COc1ccc(Cl)cc1C(=O)O/N=C1\C=C(C(C)C)C(=O)C=C1C	+	8.0
SMILES	mHTT-CaM PPI inh	Pf apPOL inh
Cc1ccc(O)c(CN2CCCn3cccc3C2c2cccc(O)c2)c1 (stereo unspecified)	100.3*	-3.9
CC(C)C[C@@H](CSc1ccc(Br)cc1)N1CCN(CCc2ccccc2)CCC1=O	19.4	-4.8
COc1ccc(OCC(=O)N2CCC3(CC2)Nc2cccnc2NC3=NC(C)(C)C)cc1	16.3	-1.1
C=CCOc1ccc(C2C(=C(O)c3ccc(OC)cc3)C(=O)C(=O)N2CCN2CCNCC2)cc1 (stereo unspecified)	10.7	-8.3
CCOC1=NN(c2ccc([N+](=O)[O-])cc2)C(=O)/C1=C/c1ccccc1OC	23.0	-2.5
CC1(C)CC(=O)C2=C(C1)N=C1c3ccccc3C(=O)C1C2c1ccc(Br)cc1 (stereo unspecified)	65.0*	-1.8
COc1ccc2c(c1)CC/C(=C\c1cccn1C)C2=O	39.0	-6.9
Cc1ccccc1-c1cc2c(c3c1ccn3C)C1CCC2O1 (stereo unspecified)	30.7	-3.7
CN(C)c1cccc(C(=O)NCC2CCN(c3cc(-c4ccccn4)[nH]n3)CC2)c1	54.9*	-0.1
Cc1c(Cl)cccc1N(CC(=O)Nc1ccc(F)c(Cl)c1)S(C)(=O)=O	98.7*	-7.2
O=C1C=CC(=O)C(c2cc(C(F)(F)F)ccc2Cl)=C1	60.0*	-3.0
CCCNC(=O)CN1CCN(C(=O)Nc2ccc(Br)cc2)CC1=O	-8.7	-5.0
COCCCN1COc2ccc3c(=O)c(-c4ccccc4OC)c(C(F)(F)F)oc3c2C1	-1.0	-3.2
N#Cc1ccc(CN2CCCC(c3nc(-c4cccnc4)n[nH]3)C2)cc1 (stereo unspecified)	-11.9	6.5
Cc1ccc(C(=O)N2CCC(CC(=O)NCCc3c[nH]c4ccc(Cl)cc34)CC2)cc1	10.3	-7.4
Cc1c(C(=O)N2CCN(C)CC2)c(C2CC2)nn1-c1ccc(Cl)c(Cl)c1	56.4*	-3.2
Cc1ccc(N2CCN(S(=O)(=O)c3ccc(Br)cc3)CC2)cc1C	-3.4	-0.5
CCNc1cc(N2CCC(CCC(=O)NCc3ccccc3C)CC2)ncn1	5.1	-0.7
Brc1ccc(C2Oc3ccccc3C3CC(c4cccs4)=NN32)o1 (stereo unspecified)	100.0*	-57.4
CN(C)c1ccc(C(NC(=O)Cc2ccccc2)c2ccc3cccnc3c2O)cc1 (stereo unspecified)	40.9	0.3
